# Test results from PubChem BioAssay AID1347156 (National Center for Advancing Translational Sciences (NCATS), 2019).
# Records with an inconclusive call do not appear. Values without a mark were called inactive. Activity calls are given as the source filed them. Calls come from the whole dose curve; as a rule, active = well fitted cell-killing curve with a large enough effect; inconclusive = small, poorly fitted or top-dose-only effect; inactive = flat fitted curve, though single readings scatter.
# Assay: DAPI mCherry counterscreen qHTS for Zika virus inhibitors; note: nearly all actives have a fitted effect of over 55% in size
# Conditions: Vero cells, DAPI nuclear count cytotoxicity, imaging 48-72 h; series mostly up to 32.6 µM; activity change, negative = cell loss: at the top concentration
# Description: Assay Submitters (PI): Avindra Nath, Ph.D., National Institute of Neurological Disorders and Stroke (NINDS), Bethesda, MD Radhakrishnan Padmanabhan, Ph.D., Georgetown University (GU), Washington D.C. Zika Virus causes congenital defects, including microcephaly and is associated with Guillain-Barre syndrome, eningoencephalitis and myelitis in infected adult. […] Using a target-based approach, we hope to establish a screening paradigm to uncover novel, cell-active NS2B-NS3 protease (Zika Virus) specific inhibitors from NCATS' collection of small molecules using qHTS. […] Four assay panel was created to identify potential Zika Virus inhibitors. Namely, (1) GU unlinked NS2B-NS3 AMC tagged protease qHTS, (2) GU unlinked NS2B-NS3 Rhodamine tagged protease qHTS, (3) NINDS linked NS2B-NS3 AMC tagged protease qHTS, (4) NINDS linked NS2B-NS3 Rhodamine tagged protease qHTS. Active compounds were re-acquired and re-screened to confirm inhibition. Inhibitors were further screened against various confirmatory and counterscreens in dose response format. […] A DAPI (mCherry counterscreen) which determine Vero cell cytotoxicity was used to exclude false positive compounds. […] Early Translation Branch (ETB) National Center for Advancing Translational Sciences (NCATS), Rockville, MD National Institute of Health (NIH), Bethesda, Maryland
# 384 well ZIKV-mCherry & mCherry DAPI counterscreen: We have developed a new orthogonal imaging assay in 384-well plate format, which uses recombinant virus ZIKV-mCherry in Vero cells. Briefly, 30 microL of Vero cells derived from a green monkey cell line, were dispensed by Multidrop Dispenser into a clear solid bottom black 384 well plate (ultracarrier, Perkin Elmer LifeSciences) at a concentration of 5,000 cells per well. The plate was incubated overnight in a CO2 incubator at 37 degrees C. Compounds were delivered as a 126 nL DMSO solution by Kalypsys pintool transfer. Following compound transfer, 10 microL of ZIKV-mCherry was added at an MOI of 1 and incubated in a CO2 incubator for 48-72 hrs at 37 degrees C. After sufficient incubation of infected cells in test plates, 8 microL of 32% PFA was dispensed into assay plates to fix cells and incubated for 20 min at room temperature. Plates were washed 3 times with PBS using BioTek EL406 microplate washer/dispenser. After washing, 30 microL of PBS with 0.01% TX-100 containing Hoechst dye was dispensed into the each well of the plates for nuclear staining. 384-well plates were imaged on an automated, widefield high content imager (INCell 2200, GE Healthcare) using a 10x/0.45 NA lens and standard DAPI (nuclear stain) and mCherry (cy5) excitation and emission filters. The TIFFs were quantitated using the canned Multi Target Analysis protocol (GE Investigator Workstation software v3.7.2). Briefly, nuclei from the DAPI channel were identified using top hat segmentation and a sensitivity setting of 96 and minimum size area of 35 microm2. A recombinant Zika viral infection was monitored in the Cy5 channel (cells) using a 2 microm collar dilation from the nuclear bitmap. mCherry objects with an average nuclear RFU intensity above 450 (3 stdev above mean negative control wells) were considered "mcherry positive" and data was analyzed by percent infection rate.
# % is set by controls: 0 for no effect and ±100 for the full control effect; potency is the fitted concentration of half-maximal effect.
Compound,Potency,"activity change, negative = cell loss"
CC(C)=CCC[C@]1(C)C=Cc2c(O)c3c(c(CC=C(C)C)c2O1)O[C@]12C(=C[C@@H]4CC1C(C)(C)O[C@@]2(C/C=C(/C)C(=O)O)C4=O)C3=O,"1.12 µM [infected with Zika reporter virus, MOI 1] (active)",
CC(C)=CCCC1(C)C=Cc2c(O)c3c(c(CC=C(C)C)c2O1)OC12C(=CC4CC1C(C)(C)OC2(C/C=C(/C)C(=O)O)C4O)C3=O (stereo not drawn),3.16 µM (active),
O=c1oc2ccccc2c(O)c1C(CC(O)c1ccc(-c2ccc(Br)cc2)cc1)c1ccccc1 (stereo not drawn),15.8 µM (active),
O=C1C(I)=CC(=C(c2cc(I)c(O)c(I)c2)c2ccccc2C(=O)O)C=C1I,25.1 µM (active),
CC(=O)c1c(O)c(C)c(O)c(Cc2c(O)c3c(c(C(=O)/C=C/c4ccccc4)c2O)OC(C)(C)C=C3)c1O,14.1 µM (active),
CN(C)[C@@H]1C(=O)C(C(N)=O)=C(O)[C@@]2(O)C(=O)C3=C(O)c4c(O)cccc4[C@@](C)(O)[C@H]3[C@H](O)[C@@H]12,,-7.31%
O=C(O)c1cc(Oc2ccc(C(F)(F)F)cc2Cl)ccc1[N+](=O)[O-],,"-7.31% [at 32.6 µM, infected with Zika reporter virus, MOI 1]"
O=C(O)C(=O)c1cn(Cc2ccccc2)c2ccc(-c3ccc(OC(F)(F)F)cc3)cc12,28.2 µM (active),
O=c1c(C2CC(c3ccc(-c4ccc(Br)cc4)cc3)Cc3ccccc32)c(O)sc2ccccc12 (stereo not drawn),8.91 µM (active),
Cc1cc(SCc2sc(-c3ccc(C(F)(F)F)c(F)c3)nc2C)ccc1OCC(=O)O,14.1 µM (active),
N[C@@H](Cc1ccc(Oc2cc(I)c(O)c(I)c2)c(I)c1)C(=O)O,,-9.54%
O=c1c(O)c(-c2ccc(O)c(O)c2)oc2c(O)c(O)cc(O)c12,,"-7.13% [at 32.6 µM, infected with Zika reporter virus, MOI 1]"
CNc1ccc2oc(C[C@@H]3OC4(CC[C@@H]3C)O[C@H]([C@@H](C)C(=O)c3ccc[nH]3)[C@H](C)C[C@H]4C)nc2c1C(=O)O (stereo partly drawn),1 µM (active),
O=C1OC(c2ccc(O)c(S(=O)(=O)O)c2)(c2ccc(O)c(S(=O)(=O)O)c2)c2c(Br)c(Br)c(Br)c(Br)c21,,-3.73%
CC1=C(O)C(=O)C=C2C1=CC=C1[C@@]2(C)CC[C@@]2(C)[C@@H]3C[C@](C)(C(=O)O)CC[C@]3(C)CC[C@]12C,1.12 µM (active),
C[C@H]1[C@H]2Cc3ccc(O)cc3[C@]1(C)CCN2CCc1ccccc1,22.4 µM (active),
O=C(Nc1ccc(Br)cc1)c1cc(Br)cc(Br)c1O,8.91 µM (active),
CCCCCOc1cc2c(cc1-c1cc(/C=C/C(=O)O)ccc1O)C(C)(C)CCC2(C)C,15.8 µM (active),
